Molecules are shown by their SMILES. Active and inactive are the calls of the source.

Assay [1] is described as follows: small molecules captured by biotinylated probe aFSTL3 – biochemical, small-molecule microarray, fluorescence 635/667, stem cell growth factor project, primary screen (AID 1064).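 Further: measures binding of the biotinylated anti-FSTL3 antibody to printed compounds.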 The settings on record: higher = more signal.
Assay [2] in a line: binders from COS7 lysate, DM2A8 probe, primary screen, torsin A project, cell lysate, small-molecule microarray, fluorescence 635/667 (AID 1065). As to conditions: higher = more signal, COS7 lysate expressing mutant human TOR1A.
Assay [3] can be described thus: small molecules captured by biotinylated probe aFGF2 – biochemical, small-molecule microarray, fluorescence 635/667, stem cell growth factor project, primary screen (AID 1067).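 Further: measures binding of biotinylated aFGF2 protein to printed compounds on slides; z-score merges feature fluorescence and signal-to-noise across triplicate slides.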 As to conditions: higher = more signal.
A short description of assay [4]: small molecules captured by biotinylated probe aFGF10 – biochemical, small-molecule microarray, fluorescence 635/667, stem cell growth factor project, primary screen (AID 1071).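 Further: score merges 667 nm spot intensity and signal to noise from triplicate slides.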 The settings on record: higher = more signal.
Assay [5] has as its target Neurogenic locus notch homolog protein 2 (Homo sapiens) (UniProt Q04721). The experiment in a line: small molecules binding Notch2 protein – biochemical, small-molecule microarray, 635 nm fluorescence, stem cell growth factors, primary screen (AID 1073). As to conditions: higher = more signal.
For assay [6], the target named is Pro-neuregulin-1, membrane-bound isoform (Homo sapiens) (UniProt Q02297). The experiment in a line: small molecules binding neuregulin-1 protein – biochemical, small-molecule microarray, fluorescence 635/667, psychiatric disease protein project, primary screen (AID 1075).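 Further: score combines 667 nm spot fluorescence with signal to noise.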 The settings on record: NRG1 binding, 635 nm fluorescence, higher = more signal.
Chain of Pro-neuregulin-1, membrane-bound isoform (Homo sapiens) (Q02297 whole entry, looked up, the tested form may be a part, canonical isoform): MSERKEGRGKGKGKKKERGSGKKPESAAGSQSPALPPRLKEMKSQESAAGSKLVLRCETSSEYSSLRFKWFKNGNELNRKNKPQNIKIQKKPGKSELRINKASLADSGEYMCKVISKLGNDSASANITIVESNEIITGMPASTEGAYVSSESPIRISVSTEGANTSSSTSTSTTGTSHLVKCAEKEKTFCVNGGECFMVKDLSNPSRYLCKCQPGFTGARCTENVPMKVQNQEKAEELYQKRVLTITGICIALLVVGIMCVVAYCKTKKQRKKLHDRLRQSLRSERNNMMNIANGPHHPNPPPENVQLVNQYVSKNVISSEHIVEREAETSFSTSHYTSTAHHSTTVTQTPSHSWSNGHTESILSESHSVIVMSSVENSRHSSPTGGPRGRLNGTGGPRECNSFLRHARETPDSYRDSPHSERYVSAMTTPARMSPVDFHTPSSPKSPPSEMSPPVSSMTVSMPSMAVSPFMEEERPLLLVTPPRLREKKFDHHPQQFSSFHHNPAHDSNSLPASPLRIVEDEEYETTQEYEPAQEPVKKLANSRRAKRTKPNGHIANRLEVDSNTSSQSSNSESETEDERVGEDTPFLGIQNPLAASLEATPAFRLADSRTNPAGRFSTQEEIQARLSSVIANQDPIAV
The subject of assay [7] is Neuregulin-1 EGF-like domain. Briefly: small molecules binding NRG1 EGF domain – biochemical, small-molecule microarray, 635 nm fluorescence, primary screen (AID 1081).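 Further: binding of the protein to compounds printed on small-molecule microarray slides.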 The settings on record: higher = more signal.
Assay [8] is described as follows: FRG1 expression reporter modulators in myotubes – cell-based, C2C12 myotubes, firefly/Renilla luciferase, luminescence, FRG1 inhibition for FSHD, primary screen (AID 1084). As to conditions: FRG1 promoter luciferase, higher = more signal, called active from +8 up or from −8 down.
Assay [9] in a line: small molecules captured by biotinylated probe aFST – biochemical, small-molecule microarray, fluorescence 635/667, stem cell growth factor project, primary screen (AID 1086).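 Further: score merges 667 nm fluorescence with signal-to-noise of each printed compound spot.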 The settings on record: higher = more signal.
Assay [10] in a line: binders of probe aHhip on microarray, primary screen, stem cell growth factor project, biochemical, small-molecule microarray, fluorescence 635/667 (AID 1087).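 Further: score merges spot fluorescence at 667nm with spot signal to noise ratio.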 The settings on record: higher = more signal.
Assay [11] has as its system PRMT1 (protein arginine N-methyltransferase 1). Briefly: small molecules binding arginine methyltransferase PRMT1 – biochemical, small-molecule microarray, 635 nm fluorescence, primary screen (AID 1088).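 Further: binding of Prmt1 protein to compounds spotted on small-molecule microarray slides.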 The settings on record: higher = more signal.
Assay [12] is described as follows: growth effects on S. cerevisiae YJM789 – YJM789 clinical isolate, OD600, 24 h, basal, primary screen (AID 1089).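 Further: growth of clinical yeast isolate S. cerevisiae YJM 789 seeded 1000 cells per well; test concentration not given here.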 As to conditions: higher = more signal, called active from +8 up or from −8 down.
The nature of assay [13]: S. pombe growth modifiers, basal conditions – strain 972, OD600, 24 h, no modulator, primary screen (AID 1090).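 Further: basal condition with compound alone and no growth modifier present; test concentration not given here.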 As to conditions: S. pombe 972 growth, higher = more signal, called active from +8 up or from −8 down.
Assay [14] is described as follows: budding yeast growth modifiers under rapamycin – strain BY4716, OD600, 96 h, primary screen (AID 1091). Further: test concentration not given here. The settings on record: S. cerevisiae BY4716 + rapamycin, higher = more signal, called active from +8 up or from −8 down.
The target of assay [15] is Torsin-1A-interacting protein 2 (Homo sapiens) (UniProt Q8NFQ8). Briefly: small molecules binding lysate-expressed LULL1 – cell lysate, human LULL1 lysate, 635/667 nm fluorescence, primary screen (AID 1092).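 Further: probe is lysate of COS7 cells overexpressing human LULL1; score merges per-feature 667 nm fluorescence with signal-to-noise.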 The settings on record: small-molecule microarray, hLULL1 lysate binding, 635 nm fluorescence; higher = more signal.
Chain of Torsin-1A-interacting protein 2 (Homo sapiens) (Q8NFQ8 whole entry, looked up): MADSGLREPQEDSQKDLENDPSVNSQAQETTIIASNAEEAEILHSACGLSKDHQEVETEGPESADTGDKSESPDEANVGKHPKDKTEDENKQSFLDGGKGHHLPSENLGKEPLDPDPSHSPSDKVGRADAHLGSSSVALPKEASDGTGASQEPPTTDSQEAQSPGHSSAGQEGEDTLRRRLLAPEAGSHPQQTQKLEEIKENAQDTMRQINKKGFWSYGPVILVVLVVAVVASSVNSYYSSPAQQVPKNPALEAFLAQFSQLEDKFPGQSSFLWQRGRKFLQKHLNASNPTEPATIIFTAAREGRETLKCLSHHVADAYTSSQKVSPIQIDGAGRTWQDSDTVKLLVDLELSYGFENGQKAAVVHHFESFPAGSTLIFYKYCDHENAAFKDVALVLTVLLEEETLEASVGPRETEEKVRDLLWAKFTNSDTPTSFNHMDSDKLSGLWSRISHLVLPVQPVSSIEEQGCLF
The nature of assay [16]: optical density change of DRC41 E. coli – strain DRC41, OD650, 24 h, E. coli filamentation project, primary screen (AID 1093).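 Further: MC1000 strain lacking acrAB efflux and sulA so SOS filamentation is blocked; test concentration not given here.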 The settings on record: E. coli DRC41 growth, higher = more signal, called active from +8 up or from −8 down.
A short description of assay [17]: probe aLefty2 binding to arrayed compounds – biochemical, biotinylated probe, 635/667 nm fluorescence, primary screen (AID 1094).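 Further: score merges spot fluorescence near 667 nm with spot signal-to-noise ratio.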 The settings on record: small-molecule microarray, higher = more signal.
Assay [18] concerns Noggin (protein binding on small-molecule microarray). The experiment in a line: small molecules binding Noggin protein – biochemical, 635/667 nm fluorescence, primary screen (AID 1095).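 Further: score merges 667 nm feature fluorescence with signal to noise over triplicate slides.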 The settings on record: 635 nm fluorescence, higher = more signal.
For assay [19], the target named is Neurogenic locus notch homolog protein 3 (Homo sapiens) (UniProt Q9UM47). The experiment in a line: small molecules binding NOTCH3 protein – biochemical, 635/667 nm fluorescence, primary screen (AID 1096). The settings on record: small-molecule microarray, 635 nm fluorescence, higher = more signal.
Chain of Neurogenic locus notch homolog protein 3 (Homo sapiens) (Q9UM47 whole entry, looked up): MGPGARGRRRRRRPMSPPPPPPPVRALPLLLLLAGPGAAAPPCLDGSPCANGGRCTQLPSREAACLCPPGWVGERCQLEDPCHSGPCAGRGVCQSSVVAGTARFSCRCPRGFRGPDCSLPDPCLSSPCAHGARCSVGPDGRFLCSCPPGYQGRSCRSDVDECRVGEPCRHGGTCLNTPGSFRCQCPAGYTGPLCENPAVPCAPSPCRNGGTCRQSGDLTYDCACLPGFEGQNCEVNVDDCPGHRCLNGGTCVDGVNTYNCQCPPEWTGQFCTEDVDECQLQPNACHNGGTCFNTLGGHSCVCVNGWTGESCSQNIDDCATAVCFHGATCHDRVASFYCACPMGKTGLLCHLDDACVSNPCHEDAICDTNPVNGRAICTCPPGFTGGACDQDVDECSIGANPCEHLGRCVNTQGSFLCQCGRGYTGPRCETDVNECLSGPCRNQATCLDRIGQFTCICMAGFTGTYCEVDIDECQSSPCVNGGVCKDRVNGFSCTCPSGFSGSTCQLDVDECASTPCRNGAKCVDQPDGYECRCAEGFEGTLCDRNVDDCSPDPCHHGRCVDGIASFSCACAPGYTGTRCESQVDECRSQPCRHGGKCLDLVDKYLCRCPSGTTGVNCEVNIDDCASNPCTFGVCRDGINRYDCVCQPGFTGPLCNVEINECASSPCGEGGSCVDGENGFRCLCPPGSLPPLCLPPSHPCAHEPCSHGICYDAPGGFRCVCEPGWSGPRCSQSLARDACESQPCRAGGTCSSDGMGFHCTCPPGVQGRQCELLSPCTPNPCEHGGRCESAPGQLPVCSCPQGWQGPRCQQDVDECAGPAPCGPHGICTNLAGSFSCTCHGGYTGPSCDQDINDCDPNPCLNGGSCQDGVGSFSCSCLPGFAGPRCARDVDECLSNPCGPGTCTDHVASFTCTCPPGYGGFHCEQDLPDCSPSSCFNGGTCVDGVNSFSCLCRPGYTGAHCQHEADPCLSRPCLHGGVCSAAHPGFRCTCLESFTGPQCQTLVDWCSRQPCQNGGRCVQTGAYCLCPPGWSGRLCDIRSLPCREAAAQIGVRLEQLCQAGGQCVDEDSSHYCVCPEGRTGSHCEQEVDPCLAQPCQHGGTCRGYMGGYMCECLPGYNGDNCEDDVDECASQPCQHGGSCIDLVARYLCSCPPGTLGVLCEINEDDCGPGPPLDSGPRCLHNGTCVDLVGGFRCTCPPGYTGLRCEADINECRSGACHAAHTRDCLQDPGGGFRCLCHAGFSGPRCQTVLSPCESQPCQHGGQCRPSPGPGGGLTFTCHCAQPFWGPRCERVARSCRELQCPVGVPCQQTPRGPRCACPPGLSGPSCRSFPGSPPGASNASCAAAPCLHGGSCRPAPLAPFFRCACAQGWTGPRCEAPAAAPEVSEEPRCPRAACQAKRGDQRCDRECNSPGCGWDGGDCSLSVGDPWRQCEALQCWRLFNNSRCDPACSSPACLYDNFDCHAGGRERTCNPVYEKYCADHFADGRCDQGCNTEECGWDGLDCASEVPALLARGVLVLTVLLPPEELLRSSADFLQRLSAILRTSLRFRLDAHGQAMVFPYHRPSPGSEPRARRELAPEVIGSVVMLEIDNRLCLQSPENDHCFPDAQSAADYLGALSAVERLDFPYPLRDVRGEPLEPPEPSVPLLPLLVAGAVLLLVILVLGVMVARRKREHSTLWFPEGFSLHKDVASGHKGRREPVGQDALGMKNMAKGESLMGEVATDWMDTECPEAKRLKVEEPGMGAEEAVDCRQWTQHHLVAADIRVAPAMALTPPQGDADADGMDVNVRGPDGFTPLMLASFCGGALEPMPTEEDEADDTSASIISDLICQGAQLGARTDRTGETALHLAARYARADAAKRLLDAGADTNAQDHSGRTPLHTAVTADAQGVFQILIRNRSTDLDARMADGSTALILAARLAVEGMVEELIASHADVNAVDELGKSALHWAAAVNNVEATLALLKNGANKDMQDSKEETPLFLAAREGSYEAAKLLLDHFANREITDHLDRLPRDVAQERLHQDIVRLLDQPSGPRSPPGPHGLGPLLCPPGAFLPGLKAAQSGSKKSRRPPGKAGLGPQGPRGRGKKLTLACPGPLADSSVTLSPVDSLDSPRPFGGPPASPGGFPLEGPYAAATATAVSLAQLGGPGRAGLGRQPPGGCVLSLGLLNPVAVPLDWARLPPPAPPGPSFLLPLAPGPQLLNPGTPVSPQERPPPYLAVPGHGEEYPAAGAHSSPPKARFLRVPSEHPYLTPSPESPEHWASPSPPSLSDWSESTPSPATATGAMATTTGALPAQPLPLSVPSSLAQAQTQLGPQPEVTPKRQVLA
Assay [20] is described as follows: probe aEGFR binding to arrayed compounds – biochemical, biotinylated probe, 635/667 nm fluorescence, primary screen (AID 1097).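 Further: probe is a biotinylated anti-EGFR antibody binding compounds printed on slides; score combines fluorescence near 667 nm and signal to noise of each spot.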 The settings on record: small-molecule microarray, higher = more signal.

For `CCOC(=O)C[C@H]1[C@H](OC(=O)c2ccc(C(=O)c3ccccc3)cc2)[C@@H](NC(=O)c2ccc3ccccc3c2)c2cc(OCCCO)ccc2N1C(=O)c1ccc2ccccc2n1`, the composite z-score in assay [1] was -0.432; in assay [2], 0.761; in [3], -0.101; in assay [4] it was 0.746; in [5], 0.5; in [6], 0.43. The composite z-score in assay [7] is 0.53; in assay [9], 0.392; in assay [10] it was -0.151; in assay [11] it was 1.26; in assay [15] it was 0.962; in assay [17], 0.0249. Further, the composite z-score in assay [18] amounted to 0.836; in assay [19], 1.03; in assay [20], 0.111. The z-score was 0.476 (inactive) in assay [8]; 0.216 (inactive) in [12]; -0.629 (inactive) in [13]; 0.256 (inactive) in assay [14]; 1.79 (inactive) in assay [16].
Turning to `[N-]=[N+]=NCc1ccccc1C[C@@]1(C(=O)O)N=C(c2ccc(OCCCO)cc2)O[C@@H]1c1ccccc1CN=[N+]=[N-]`, the composite z-score in assay [1] was 0.0419; in [2], 1.34; in assay [3], -0.01; in assay [4] it was 0.556; in [5] it was 1.17; in assay [6], 1.1. Besides, the composite z-score is 1.22 in [7]; 0.663 in assay [9]; -0.173 in [10]; 1.28 in assay [11]; 1.59 in assay [15]; 0.0829 in assay [17]. Also, the composite z-score amounted to 0.34 in assay [18], 0.679 in [19] and 0.0264 in assay [20]. In addition, the z-score in assay [8] is 2.88 (inactive); in assay [12] it was -1.5 (inactive); in assay [13] it was -3.13 (inactive); in assay [14], -1.55 (inactive); in [16] it was 0.345 (inactive).
Consider `CN(C)CCCNC(=O)[C@@]1(Cc2ccccc2I)c2ccccc2C(=O)N(Cc2ccccc2)[C@H]1c1ccc(CO)cc1`, for which the composite z-score is -0.803 in assay [1]; -0.451 in [2]; 0.106 in assay [3]; 1.02 in assay [4]; 0.647 in [5]; 0.834 in assay [6]. The composite z-score in assay [7] is 1.39; in assay [9], 0.386; in assay [10] it was -0.66; in assay [11], 1.53; in assay [15], 3.43; in assay [17] it was -0.542. Also, the figures for the composite z-score in assay [18], in assay [19] and in assay [20] were 0.557, 1.08 and 0.0054, respectively. For the same molecule, the z-score in assay [8] is -4.24 (inactive); in assay [12] it was -0.282 (inactive); in assay [13], -14 (active); in assay [14] it was -2.33 (inactive); in [16], 0.207 (inactive).
Consider `C=C(COC)/C(=C/C[C@H](OC(=O)c1ccncc1)c1cccc(OCCO)c1)c1cnc2ccccc2c1`, for which the composite z-score was -0.125 in [1]; 0.544 in [2]; -0.103 in [3]; 0.427 in assay [4]; 1.41 in [5]; 1.3 in assay [6]. The composite z-score in [7] was 1.28; in assay [9] it was 0.841; in assay [10], -0.134; in assay [11], 1.54; in [15], 1.75; in [17], 0.0333. Moreover, the composite z-score is 1.53 in assay [18], 1.03 in assay [19] and -0.0025 in [20]. For the same molecule, the z-score in assay [8] was 2.63 (inactive); in assay [12], -2.15 (inactive); in [13] it was -0.677 (inactive); in assay [14], 0.0694 (inactive); in assay [16], -0.0055 (inactive).
`COCCOC(=O)N1C(=O)[C@@]2(c3cc(C#CCNC(N)=O)ccc31)[C@H](C(=O)NC[C@H](O)c1ccccc1)[C@H]1C(=O)O[C@H](c3ccccc3)[C@H](c3ccccc3)N1[C@@H]2c1ccc(OCCO)cc1`: the composite z-score in assay [1] came to 0.102; in assay [2] it was 0.249; in assay [3] it was 0.0198; in [4] it was 0.656; in assay [5], 0.431; in assay [6], 0.634. The composite z-score was 0.877 in assay [7]; 0.538 in assay [9]; -0.0994 in [10]; 1.55 in assay [11]; 2.5 in assay [15]; -0.0083 in assay [17]. Moreover, the composite z-score in assay [18] was 0.683; in assay [19], 1.16; in assay [20], -0.0828. Moreover, the z-score is 0.769 (inactive) in assay [8]; 2.39 (inactive) in [12]; 1.54 (inactive) in assay [13]; 4.57 (inactive) in assay [14]; 0.383 (inactive) in assay [16].

Values taken from PubChem BioAssay.
